Experimental data taken from PubChem BioAssay (NCATS).
Unmarked numbers belong to inactive results. Results filed as inconclusive are left out. Active and inactive are the calls of the source. Unless noted, calls follow the shape of the dose curve; as a rule, active = well fitted curve in either direction with a large enough effect (not every such curve was filed as active); inconclusive = small, poorly fitted or top-dose-only effect, or another doubt; inactive = flat fitted curve, though single readings scatter.

Tests used:
[1] = AP1 Signaling Pathway (AID 357); details: ME-180 AP-1-bla reporter, EGF-induced, beta-lactamase ratio, 5 h; at 17.2 µM (top of the series) unless noted; also: % is scaled to controls: 0 for no effect and ±100 for the full control effect
Outline: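 AP-1-bla ME-180 cells with beta-lactamase reporter under AP-1 response element, stimulated with EC50 EGF; compounds titrated, 5 hours at 37 degrees Celsius. CCF4 read at 460/530 nm ratio; positive and negative modulators judged by AC50.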

[2] = NFAT Signaling Pathway (AID 444); details: Jurkat NFAT-bla M1, carbachol, beta-lactamase ratio, 5 h; at 17.2 µM (top of the series) unless noted;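 also: carbachol stimulus at about its EC50 of 1 µM final; % is scaled to controls: 0 for no effect and ±100 for the full control effect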
Outline: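 Read-out: CCF4 FRET ratio (460 nm/530 nm) after 1 h RT dye loading, used for %activity and AC50 from titration series. Cells: Jurkat NFAT-β-lactamase/M1 line, treated with compound plus 1 uM carbachol for 5 h, 37 °C.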

[3] = Stat Signaling Pathway (AID 446); details: ME-180 SIE beta-lactamase reporter, IL-6 stimulated, 5 h; at 17.2 µM (top of the series) unless noted;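 also: ME-180 cervical cancer cells given 40 pM IL-6 alongside compound; SIE-controlled beta-lactamase reporter measured as 460/530 nm FRET emission ratio; % is scaled to controls: 0 for no effect and ±100 for the full control effect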
Outline: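 FRET read-out (405 nm excitation, 460/530 nm emission) of a beta-lactamase reporter under a STAT-inducible element in ME-180 cervical carcinoma cells. Cells with compound receive 40 pM IL-6 for 5 h. Values are normalised to AC90 stimulation and AC90 JAK-inhibitor controls.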

[4] = biological target: Glucocorticoid receptor (Homo sapiens) (UniProt P04150); experiment: GR-GFP Redistribution (AID 450;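 active = compounds whose dose series gives a full or clear partial fitted curve of increased nuclear translocation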; also: potency is read from the fitted curve at half-maximal effect)
[5] = qHTS Assay for Identification of Small Molecule Agonists for Hypoxia Response Element Signaling Pathway (AID 914; active = well fitted activation curve with a large enough effect in the signal ratio, with a control signal flat, not every such curve was filed as active; the % refers to the signal ratio; also: % of control where 0% means no effect); details: ME-180 (cervical carcinoma) HRE-bla reporter, beta-lactamase ratio, CoCl2, 17 h; activation: hits give high values
Outline: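 Read-out: CCF4 FRET ratio of 460nm to 530nm emission (excitation 405nm) after 2.5 hours at room temperature, taken from HRE-bla ME-180 cells that had been exposed to compound and EC50 CoCl2 for 17 hours.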

Sequence of Glucocorticoid receptor (Homo sapiens) (P04150 whole entry, looked up): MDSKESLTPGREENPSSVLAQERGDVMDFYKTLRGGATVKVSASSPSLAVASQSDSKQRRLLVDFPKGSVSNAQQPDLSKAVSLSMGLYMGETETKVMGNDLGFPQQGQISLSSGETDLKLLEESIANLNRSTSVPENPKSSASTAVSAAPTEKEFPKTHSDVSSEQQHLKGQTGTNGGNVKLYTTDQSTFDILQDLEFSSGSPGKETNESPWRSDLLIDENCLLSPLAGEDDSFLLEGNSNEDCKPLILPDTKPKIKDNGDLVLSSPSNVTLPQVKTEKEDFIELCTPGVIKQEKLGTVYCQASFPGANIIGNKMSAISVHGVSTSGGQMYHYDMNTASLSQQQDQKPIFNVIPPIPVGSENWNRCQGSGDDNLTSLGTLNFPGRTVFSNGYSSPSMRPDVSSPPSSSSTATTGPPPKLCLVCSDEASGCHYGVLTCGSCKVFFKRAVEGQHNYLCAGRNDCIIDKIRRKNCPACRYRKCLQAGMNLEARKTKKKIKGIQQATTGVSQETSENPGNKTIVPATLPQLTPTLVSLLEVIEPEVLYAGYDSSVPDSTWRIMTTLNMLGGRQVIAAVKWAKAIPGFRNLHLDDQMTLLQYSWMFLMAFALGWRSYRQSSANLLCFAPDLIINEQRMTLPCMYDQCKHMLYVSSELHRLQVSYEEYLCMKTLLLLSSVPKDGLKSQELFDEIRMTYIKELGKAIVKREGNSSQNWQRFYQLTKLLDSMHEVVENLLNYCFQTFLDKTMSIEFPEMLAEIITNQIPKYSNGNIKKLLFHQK

| Compound | activity change, negative = inhibition [1] | activity change, negative = inhibition [2] | activity, negative = inhibition [3] | Potency [4] | activation [5] |
| --- | --- | --- | --- | --- | --- |
| CCCSc1nc(C)c(CC(=O)O)c(=O)[nH]1 | -6.75% | 13% | -1.03% | > 20.6 µM | 11% |
| CCN(CC)CCNc1ncnc2c1[nH]c1ccc(OC)cc12 | 7.05% | -11.4% | 3.82% | > 20.6 µM | 2.09% |
| CCCOc1ccc(Cn2c(O)cc(=O)[nH]c2=O)cc1 | -5.5% | 7.39% | -0.906% | > 20.6 µM | 16.1% |
| CCOC(=O)c1c(CNCCN(CC)CC)n(C)c2cc(Br)c(OC)cc12 | 5.94% | 5.36% | -6.2% | > 20.6 µM | -9.75% |
| COc1ccc(C2CC(C(F)(F)F)n3ncc(C(=O)Nc4cccc(O)c4)c3N2)cc1OC (stereo not given) | -24.1% | -0.0394% | -21.1% | > 20.6 µM | -22.3% |
| COc1ccccc1NC(=O)Nc1nnc(C(C)C)s1 | -4.89% | 20.9% | -3.37% | > 20.6 µM | 10.4% |
| O=C(c1ccc(=O)oc1)N1CCN(C(c2ccccc2)c2ccccc2)CC1 | 26.4% | -101% (active) | -15.5% | > 20.6 µM | 9.9% |
| CC(C)OCCCNc1ncnc2c1cnn2-c1ccccc1 | -19.6% | 12.4% | -0.244% | > 20.6 µM | -23.4% |
| COC(=O)c1ccc(C(=O)OC)c(NC(=O)c2cc3ccccc3o2)c1 | -4.57% | 3.55% | 8.58% | > 20.6 µM | -0.252% |
| O=C(O)CCCC(=O)Nc1ccn(-c2ccccc2)n1 | 1.68% | -4.19% | 0.897% | > 20.6 µM | 6.56% |
| Cc1cc(C)nc(NC2=NCC(=O)N2c2ccc(Cl)cc2)n1 | 0.0978% | -13.8% | 5.94% | > 20.6 µM | 16.5% |
| COc1ccccc1C1/C(=C(\O)c2ccc3c(c2)OCCO3)C(=O)C(=O)N1CCCN(C)C (stereo not given) | 8.19% | -5.11% | 4.48% | > 20.6 µM | -1.93% |
| Cn1cc(Br)cc2nc(C(F)(F)F)nc1-2 | -3.15% | -3.67% | 3.32% | > 20.6 µM | 2.94% |
| CC1(C)CC(=O)C=C(N=CC2=C(O)CC(C)(C)CC2=O)C1 | 4.05% | -11.2% | 12.2% | > 20.6 µM | -17.7% |
| COc1cccc(Cn2c(Oc3ccccc3)nc3c2c(=O)n(C)c(=O)n3C)c1 | -23.1% | -10.8% | -11.1% | > 20.6 µM | -17.4% |
| COC(=O)/C(C#N)=C1/SC=C(C)N1c1ccccc1 | 1.21% | 3.89% | 4.42% | > 20.6 µM | -6.52% |
| CCC(=O)N(Cc1cccs1)C1CCOC(C)(C)C1 (stereo not given) | -6.24% | -16.2% | -2.05% | > 20.6 µM | -1.46% |
| CCN(CC)CCNc1nc2c(c(=O)[nH]c(=O)n2C)n1CCOc1ccccc1 | -3.03% | -7.16% | 8.2% | > 20.6 µM | 0.547% |
| CCOC(=O)C1(C(=O)OCC)C(c2ccccc2)CC(O)N1C(C)=O (stereo not given) | 5.72% | 2.25% | -1.29% | > 20.6 µM | 15.4% |
